A number with no mark means an inactive call. Results filed as inconclusive are left out. Activity calls are given as the source filed them. Unless noted, calls come from the whole dose curve; as a rule, active = well fitted curve in the direction sought with a large enough effect in the repeat runs; inconclusive = weak or mixed curves; inactive = no such curve, though single readings can be large; an effect the other way counts as inactive or inconclusive.

The record followed here is PubChem BioAssay (Tox21).

The target in assay [1] is Progesterone receptor (Homo sapiens) (UniProt P06401). Description: qHTS assay to identify small molecule agonists of the progesterone receptor (PR) signaling pathway (AID 1346784; calls by dose curve; note: % is set by controls: 0 for no effect and ±100 for the full control effect; nearly all actives have a fitted effect of over 30% in size). The gist of the method:
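Using charcoal-stripped serum (2%) to limit endogenous steroids, PR-UAS-bla HEK 293T cells received compounds for 16 hr at 37C after 6 hr plating; beta-lactamase FRET fluorescence was recorded following 2 hr substrate loading at room temperature.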
For orientation: Quantitative high-throughput screening tests each substance at several concentrations.

Assay [2] shares this target. The assay is described as follows: qHTS assay to identify small molecule antagonists of the progesterone receptor (PR) signaling pathway (AID 1346795; active = well fitted inhibition curve with a large enough effect in the signal ratio in the repeat runs, not every such curve was filed as active; the % refers to the signal ratio; note: potency is the fitted concentration of half-maximal effect). The gist of the method: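 Inhibition of R5020-induced (1 nM final) beta-lactamase reporter signal in PR-UAS-bla HEK293T cells was scored by FRET fluorescence after overnight (16 hr) compound treatment.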
Assay [3] in a line: qHTS assay to identify small molecule antagonists of the progesterone receptor (PR) signaling pathway - cell viability counter screen (AID 1346798). Note: series mostly up to about 92 µM; % is set by controls: 0 for no effect and ±100 for the full control effect; nearly all actives have a fitted effect of over 50% in size. The gist of the method: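 ATP content as viability readout: CellTiter-Glo luminescence, 30 min room temperature, in PR-UAS-bla HEK293T cells after 16 hr compound/R5020 treatment at 37C and 5% CO2.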
Assay [4] can be described thus: qHTS assay to identify small molecule agonists of the progesterone receptor (PR) signaling pathway - cell viability counter screen (AID 1346799; calls by dose curve; note: % is set by controls: 0 for no effect and ±100 for the full control effect; nearly all actives have a fitted effect of over 45% in size). A digest of the protocol:
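Cytotoxicity in PR-bla HEK293T cells: 16 h compound, 37C; CellTiter-Glo added post-FRET read; luminescence after 30 min RT.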

Assay [5] can be described thus: qHTS assay to identify small molecule antagonists of the TGF-beta/Smad signaling pathway - cell viability counter screen (AID 1346824). Note: % is set by controls: 0 for no effect and ±100 for the full control effect; nearly all actives have a fitted effect of over 50% in size. The gist of the method:
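SBE-bla HEK 293T cells, incubated overnight, then compound plus 0.25 ng/mL TGF-beta1 (stock added) for 5 hr at 37 C. Viability was read in the same wells by CellTiter-Glo luminescence after 30 min at room temperature.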

A short description of assay [6]: qHTS assay to identify small molecule agonists of the TGF-beta/Smad signaling pathway - cell viability counter screen (AID 1346829). Note: top concentration of the series differs between compounds; % is set by controls: 0 for no effect and ±100 for the full control effect; nearly all actives have a fitted effect of over 45% in size. A digest of the protocol: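 SBE-bla HEK 293T cells plated overnight, compound exposure 5 hr at 37 C. Viability read in the same wells by CellTiter-Glo luminescence after 30 min at room temperature, following the beta-lactamase read.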

Assay [7] in a line: qHTS assay to identify small molecule agonists of the TGF-beta/Smad signaling pathway (AID 1346859; active = well fitted activation curve with a large enough effect in the signal ratio in the repeat runs, not every such curve was filed as active; the % refers to the signal ratio; note: series mostly up to about 77 µM; % is set by controls: 0 for no effect and ±100 for the full control effect). A digest of the protocol:
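Stable Smad binding element-beta-lactamase HEK 293T cells; 5 hr compound exposure at 37 C under 5% CO2; 2 hr room-temperature substrate step; fluorescence excited at 405 nm, collected at 460 nm and 530 nm.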

The target of assay [8] is Thyrotropin-releasing hormone receptor (Homo sapiens) (UniProt P34981). Description: qHTS assay to identify small molecule antagonists of the thyrotropin-releasing hormone receptor (TRHR) signaling pathway (AID 1346877; active = well fitted inhibition curve with a large enough effect in the repeat runs, not every such curve was filed as active; note: series mostly up to about 51 µM; % is set by controls: 0 for no effect and ±100 for the full control effect). A digest of the protocol:
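TRHR-expressing HEK293 cells loaded with calcium dye for 2 h at 37 C; compounds pre-incubated 5 min at room temperature before TRH challenge at 1 nM final. Intracellular calcium fluorescence read kinetically for 3 min; 15 concentrations in triplicate.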

Assay [9] is described as follows: Human pregnane X receptor (PXR) small molecule agonists, qHTS cell viability counter screen (AID 1346977). Note: nearly all actives have a fitted effect of over 50% in size. Note: potency is the fitted concentration of half-maximal effect. A digest of the protocol: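 Readout is CellTiter-Fluor fluorescence from PXR-Luc HepG2 cells. Plated cells rested 5hr, then were treated with compounds for 24hr at 37C and 5% CO2, with reagent present during the last hour.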
A short description of assay [10]: Caspase-3/7 induction in HepG2 cells by small molecules, qHTS assay (AID 1346978). Note: % is set by controls: 0 for no effect and ±100 for the full control effect; nearly all actives have a fitted effect of over 15% in size. A digest of the protocol: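 Wild-type HepG2 cells, 2,000/well, settled 5 hr at 37 C and 5% CO2, then compound-treated for 17 hr; caspase-3/7 activity read by luminescent Caspase-Glo 3/7 after 30 min at room temperature.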
Assay [11] in a line: Caspase-3/7 induction in CHO-K1 cells by small molecules, qHTS cell viability counter screen (AID 1346979). Note: % is set by controls: 0 for no effect and ±100 for the full control effect; nearly all actives have a fitted effect of over 35% in size. The gist of the method: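 To flag cytotoxic compounds, treated CHO-K1 wild-type cells were given CellTiter-Fluor at 16hr and read fluorescently after 1hr at 37C; the caspase-3/7 luminescence was measured in these same wells.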
The nature of assay [12]: Caspase-3/7 induction in HepG2 cells by small molecules, qHTS cell viability counter screen (AID 1346981). Note: series mostly up to about 92 µM; % is set by controls: 0 for no effect and ±100 for the full control effect; nearly all actives have a fitted effect of over 30% in size. The gist of the method: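 Wild-type HepG2 cells, 2,000/well, settled 5 hr at 37 C, 5% CO2 before compound addition. Viability read by CellTiter-Fluor fluorescence, reagent added after 16 hr compound exposure, then 1 hr at 37C, in the same wells as the caspase read.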

Assay [13] addresses Nuclear receptor subfamily 1 group I member 2 (Homo sapiens) (UniProt O75469). Description: Human pregnane X receptor (PXR) small molecule agonists, qHTS assay (AID 1346982). For activation: % is set by controls: 0 for no effect and ±100 for the full control effect. Note: nearly all actives have a fitted effect of over 35% in size. Note: potency is the fitted concentration of half-maximal effect. A digest of the protocol: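 PXR-Luc HepG2 reporter cells (CYP3A4-driven luciferase) in 5% charcoal-stripped FBS medium, plated 5 h before compound addition, then treated 24 h at 37C. Luciferase read by ONE-Glo luminescence after 30 min at room temperature.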

Assay [14] addresses Cytochrome P450 2D6 (Homo sapiens) (UniProt P10635). Description: Cytochrome P450 Family 2 Subfamily D Member 6 (CYP2D6) small molecule antagonists: luciferase reporter qHTS assay (AID 1671196). Note: series mostly up to about 120 µM; % is set by controls: 0 for no effect and ±100 for the full control effect; nearly all actives have a fitted effect of over 50% in size. The gist of the method: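 Cell-free P450-Glo system: CYP2D6 with proluciferin substrate was pre-incubated with compound for 10 min, then reacted with NADPH regeneration for 1 h at room temperature. Luciferin product was detected after 20 min, and data were reported as relative luminescence units.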

The target of assay [15] is Cytochrome P450 2C19 (Homo sapiens) (UniProt P33261). The assay is described as follows: Cytochrome P450 Family 2 Subfamily C Member 19 (CYP2C19) small molecule antagonists: luciferase reporter qHTS assay (AID 1671197). Note: nearly all actives have a fitted effect of over 65% in size. Note: potency is the fitted concentration of half-maximal effect. The gist of the method:
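P450-Glo CYP2C19 system: enzyme-substrate mix with compound 10 min at room temperature, then NADPH regeneration solution, 1 h at 37C. Proluciferin-to-luciferin conversion detected by luminescence after 20 min with detection reagent; ketoconazole as positive control.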
For orientation: In a reporter assay the amount or activity of a reporter protein is the signal.

Assay [16] in a line: Caspase-3/7 induction in CHO-K1 cells by small molecules, qHTS assay (AID 1346980). Note: % is set by controls: 0 for no effect and ±100 for the full control effect; nearly all actives have a fitted effect of over 15% in size. The gist of the method:
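Wild-type CHO-K1 cells exposed to compounds for 17hr at 37 C, 5% CO2. Caspase-3/7 activity then measured by Caspase-Glo 3/7 luminescence after 30min at room temperature.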

The target of assay [17] is Thyrotropin-releasing hormone receptor (Homo sapiens) (UniProt P34981). Description: qHTS assay to identify small molecule agonists of the thyrotropin-releasing hormone receptor (TRHR) signaling pathway (AID 1346891; calls by dose curve; note: series mostly up to about 58 µM; % is set by controls: 0 for no effect and ±100 for the full control effect). A digest of the protocol: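 In 1536-format, 1500 TRHR-Hek293 cells per well grew 18 h, took up calcium dye for 2 h at 37 °C, received compound, and were read kinetically; 15-point titrations, triplicates.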
Sequence of Thyrotropin-releasing hormone receptor (Homo sapiens) (P34981 whole entry, looked up): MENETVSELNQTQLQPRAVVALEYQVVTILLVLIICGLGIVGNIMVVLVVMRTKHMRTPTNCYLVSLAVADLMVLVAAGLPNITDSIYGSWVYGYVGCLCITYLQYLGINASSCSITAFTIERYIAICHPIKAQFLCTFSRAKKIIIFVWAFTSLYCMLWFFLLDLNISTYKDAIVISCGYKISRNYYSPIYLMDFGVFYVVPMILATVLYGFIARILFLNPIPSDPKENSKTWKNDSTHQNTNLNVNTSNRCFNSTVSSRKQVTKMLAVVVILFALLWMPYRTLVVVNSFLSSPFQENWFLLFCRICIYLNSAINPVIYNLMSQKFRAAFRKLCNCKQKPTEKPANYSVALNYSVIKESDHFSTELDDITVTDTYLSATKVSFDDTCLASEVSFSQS

In assay [18] the target is Nuclear receptor subfamily 1 group I member 2 (Rattus norvegicus) (UniProt Q9R1A7). The assay is described as follows: Rat pregnane X receptor (rPXR) activation by small molecules, qHTS assay (AID 1346983). Note: % is set by controls: 0 for no effect and ±100 for the full control effect; nearly all actives have a fitted effect of over 20% in size. Conditions: rPXR luciferase reporter cells, One-Glo luminescence, 24 h; max activation: stronger effect = higher value. The gist of the method:
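Cell-based rPXR activation assay: rPXR cells, 2,000 per well, rested 5hr at 37 C, then exposed to compounds in DMSO for 24 hr at 37 C. Luciferase activity read by One-Glo luminescence after 30 min at room temperature.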

Assay [19] has as its target Nuclear receptor subfamily 1 group I member 2 (Homo sapiens) (UniProt O75469). Description: CYP3A4 induction through human pregnane X receptor (PXR) by small molecules, qHTS assay (AID 1346984). Note: potency is the fitted concentration of half-maximal effect; nearly all actives have a fitted effect of over 40% in size. A digest of the protocol: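 DPX-2 HepG2 cells carrying a PXR response element and CYP3A4-promoter luciferase construct, treated with compounds 24 hr at 37C. Then P450-Glo CYP3A4 Luciferin-IPA substrate (3uM final) for 3 hr at 37C, One-Glo added, luminescence read.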

Sequence of Cytochrome P450 2C19 (Homo sapiens) (P33261 whole entry, looked up): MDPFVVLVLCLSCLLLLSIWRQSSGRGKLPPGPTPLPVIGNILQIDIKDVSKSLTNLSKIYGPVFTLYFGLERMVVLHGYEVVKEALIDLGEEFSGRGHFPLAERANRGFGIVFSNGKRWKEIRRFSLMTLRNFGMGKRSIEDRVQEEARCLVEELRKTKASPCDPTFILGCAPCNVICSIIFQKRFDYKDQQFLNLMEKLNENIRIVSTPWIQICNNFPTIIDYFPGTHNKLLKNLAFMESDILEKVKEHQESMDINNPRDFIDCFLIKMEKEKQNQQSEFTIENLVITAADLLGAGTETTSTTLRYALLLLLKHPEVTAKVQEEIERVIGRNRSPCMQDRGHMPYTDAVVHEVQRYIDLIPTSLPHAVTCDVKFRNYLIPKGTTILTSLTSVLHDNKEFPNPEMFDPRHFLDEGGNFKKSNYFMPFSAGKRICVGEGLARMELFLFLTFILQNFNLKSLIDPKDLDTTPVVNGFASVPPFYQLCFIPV
Sequence of Progesterone receptor (Homo sapiens) (P06401 whole entry, looked up): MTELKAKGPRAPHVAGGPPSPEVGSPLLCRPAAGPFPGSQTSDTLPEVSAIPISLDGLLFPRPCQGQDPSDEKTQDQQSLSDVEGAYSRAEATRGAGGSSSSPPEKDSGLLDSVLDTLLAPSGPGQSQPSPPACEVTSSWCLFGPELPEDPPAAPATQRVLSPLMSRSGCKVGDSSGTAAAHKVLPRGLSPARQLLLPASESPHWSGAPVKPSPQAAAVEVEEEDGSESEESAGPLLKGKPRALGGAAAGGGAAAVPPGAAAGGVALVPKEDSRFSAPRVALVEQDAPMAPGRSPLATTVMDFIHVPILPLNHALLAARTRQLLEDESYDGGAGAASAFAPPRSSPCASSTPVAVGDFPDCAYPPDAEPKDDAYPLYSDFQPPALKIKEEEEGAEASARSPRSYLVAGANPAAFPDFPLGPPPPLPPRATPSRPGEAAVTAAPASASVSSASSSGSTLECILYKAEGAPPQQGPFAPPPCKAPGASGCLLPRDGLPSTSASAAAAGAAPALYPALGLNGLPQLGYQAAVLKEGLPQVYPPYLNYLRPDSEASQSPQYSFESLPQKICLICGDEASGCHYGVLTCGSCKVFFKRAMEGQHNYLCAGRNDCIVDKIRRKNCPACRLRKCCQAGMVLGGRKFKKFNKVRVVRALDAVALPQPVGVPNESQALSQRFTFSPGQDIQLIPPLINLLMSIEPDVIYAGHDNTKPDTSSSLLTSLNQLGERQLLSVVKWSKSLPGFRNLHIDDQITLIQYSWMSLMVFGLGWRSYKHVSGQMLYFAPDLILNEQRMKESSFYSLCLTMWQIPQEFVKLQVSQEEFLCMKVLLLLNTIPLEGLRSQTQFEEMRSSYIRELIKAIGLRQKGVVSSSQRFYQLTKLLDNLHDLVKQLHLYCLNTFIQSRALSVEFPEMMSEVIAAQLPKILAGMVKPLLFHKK
Sequence of Cytochrome P450 2D6 (Homo sapiens) (P10635 whole entry, looked up): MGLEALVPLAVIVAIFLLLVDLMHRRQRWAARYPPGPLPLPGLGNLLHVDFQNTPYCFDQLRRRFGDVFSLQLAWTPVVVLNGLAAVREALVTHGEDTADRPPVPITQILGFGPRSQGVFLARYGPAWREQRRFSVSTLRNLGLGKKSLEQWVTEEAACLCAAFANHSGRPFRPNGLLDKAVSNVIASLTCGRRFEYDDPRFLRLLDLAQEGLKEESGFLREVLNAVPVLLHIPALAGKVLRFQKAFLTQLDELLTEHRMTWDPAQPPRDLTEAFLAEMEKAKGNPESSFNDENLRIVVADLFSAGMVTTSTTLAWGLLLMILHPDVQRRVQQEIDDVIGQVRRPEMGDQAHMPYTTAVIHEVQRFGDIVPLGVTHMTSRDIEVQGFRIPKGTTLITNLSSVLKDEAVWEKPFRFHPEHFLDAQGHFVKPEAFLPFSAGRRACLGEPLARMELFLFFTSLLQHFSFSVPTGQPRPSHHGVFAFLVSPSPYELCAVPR
Sequence of Nuclear receptor subfamily 1 group I member 2 (Homo sapiens) (O75469 whole entry, looked up): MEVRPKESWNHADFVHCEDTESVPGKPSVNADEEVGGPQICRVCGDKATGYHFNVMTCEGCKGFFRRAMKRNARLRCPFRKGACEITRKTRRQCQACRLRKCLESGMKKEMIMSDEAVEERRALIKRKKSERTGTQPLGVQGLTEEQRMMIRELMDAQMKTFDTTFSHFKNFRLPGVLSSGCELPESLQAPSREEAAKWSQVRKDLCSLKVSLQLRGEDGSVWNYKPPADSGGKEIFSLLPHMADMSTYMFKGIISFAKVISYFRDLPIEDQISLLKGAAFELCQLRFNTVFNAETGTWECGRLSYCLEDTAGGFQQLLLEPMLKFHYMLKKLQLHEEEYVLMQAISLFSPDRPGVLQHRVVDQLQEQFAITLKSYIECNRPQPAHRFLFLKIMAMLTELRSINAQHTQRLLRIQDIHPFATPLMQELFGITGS
Sequence of Nuclear receptor subfamily 1 group I member 2 (Rattus norvegicus) (Q9R1A7 whole entry, looked up): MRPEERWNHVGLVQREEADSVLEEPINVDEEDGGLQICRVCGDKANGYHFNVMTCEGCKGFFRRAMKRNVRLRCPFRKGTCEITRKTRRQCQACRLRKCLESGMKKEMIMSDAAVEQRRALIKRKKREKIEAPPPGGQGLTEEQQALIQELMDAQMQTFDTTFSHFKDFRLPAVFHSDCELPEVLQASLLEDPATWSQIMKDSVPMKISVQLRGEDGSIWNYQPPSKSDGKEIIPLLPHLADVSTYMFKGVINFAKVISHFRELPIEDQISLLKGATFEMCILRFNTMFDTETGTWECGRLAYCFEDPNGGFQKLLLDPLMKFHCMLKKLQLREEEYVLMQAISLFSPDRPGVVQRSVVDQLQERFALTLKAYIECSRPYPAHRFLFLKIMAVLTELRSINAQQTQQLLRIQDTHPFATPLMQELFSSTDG

Consider `O=c1cccc[nH]1`, for which, in assay [1], the call was inactive. Moreover, the Potency entry in assay [2], in [3], in assay [4], in [5], in assay [6] and in assay [7] was “inactive” each time. Moreover, the Potency result in assay [8], in [9], in assay [10], in assay [11], in [12] and in [13] was “inactive” each time. For the same compound, the Potency entry in [14] and in assay [15] was “inactive” in each case.
With `CC(C)CCOCCC(C)C`, in [1], the compound was classed as inactive. Also, the Potency entry in [2], in [3], in assay [4], in assay [5], in [6] and in [7] was “inactive” throughout. The Potency entry in assay [9], in assay [10], in [11], in assay [16], in [12] and in [13] was “inactive” each time.
On to `C#CC(O)CCC` (stereo not drawn), for which the result in [1] was inactive. Further, the Potency entry in assay [2], in assay [3], in assay [4], in assay [5], in assay [6] and in assay [7] was “inactive” in each case. Also, the Potency entry in [8], in [9], in [10], in [11], in assay [16] and in assay [12] was “inactive” in each case. For the same compound, the Potency result in assay [13], in assay [14] and in assay [15] was “inactive” in each case.
As for `CN1CN(C)CN(C)C1`, the compound was classed as inactive in assay [1]. The Potency result in [2], in assay [3], in assay [4], in assay [5], in assay [6] and in assay [7] was “inactive” in each case. Also, the Potency entry in [17], in assay [9], in assay [10], in assay [11], in assay [16] and in assay [13] was “inactive” in each case. The Potency result in [15] was “inactive”.
On to `COC(=O)CC#N`, for which the call in assay [1] was inactive. Besides, the Potency entry in assay [2], in assay [3], in assay [4], in assay [5], in [6] and in assay [7] was “inactive” each time. Besides, the Potency result in assay [17], in assay [9], in assay [10], in [11], in [16] and in assay [12] was “inactive” throughout. Also, in assay [13], the Potency entry was “inactive”.
With `CCc1cccc(CC)c1NC(=O)C(=O)O`, the outcome in assay [1] was inactive. Further, the Potency result in [2], in [3], in assay [4], in [5], in assay [6] and in [7] was “inactive” throughout. Also, the Potency entry in [9], in assay [10], in [11], in assay [16], in assay [12] and in assay [13] was “inactive” throughout. Besides, the Potency result in assay [14] and in [15] was “inactive” in each case.
For `C=CC(=O)OCCN(CC)CC`, in [1], the outcome was inactive. Further, the Potency entry in assay [2], in assay [3], in [4], in [5], in assay [6] and in assay [7] was “inactive” in each case. Moreover, the Potency entry in assay [9], in assay [10], in assay [11], in assay [16], in assay [12] and in assay [13] was “inactive” throughout. For the same compound, the Potency result in [14] and in [15] was “inactive” throughout.
Turning to `Cc1c(C)n(Cc2ccccc2)c2ccc(C(=O)OCCN(C)C)cc12`, in assay [1], the outcome was inactive. Also, the Potency in assay [2] was 26.6 µM (active); in [9], 21.1 µM (active); in [13], 7.5 µM (active); in assay [19], 3.98 µM (active); in assay [15], 15.5 µM (active). The Potency entry in assay [3], in assay [4], in assay [5], in assay [6], in [7] and in assay [8] was “inactive” each time. Besides, the Potency entry in [17] and in assay [16] was “inactive” each time. The max activation in assay [18] is 1.71%.
Regarding `C/C=C/CO`, in [1], the compound was called inactive. Also, the Potency entry in assay [2], in assay [3], in [4], in [5], in [6] and in assay [7] was “inactive” in each case. Moreover, the Potency result in [17], in [9], in [10], in [11], in assay [16] and in [12] was “inactive” throughout. Further, the Potency entry in [13], in assay [14] and in assay [15] was “inactive” in each case.
